Assay outcomes deposited in PubChem by National Center for Advancing Translational Sciences (NCATS).
Most compounds without a hit are left out; they make up all but 8.3% or so of the library.
Marburg entry inh: blocks Marburg virus binding to or entry into cells; Marburg virus pseudotyped entry inhibition, cell reporter; Potency, µM (titrated, usually from 37.8 µM), for inactives: at the highest dose activity change, negative = inhibition, most hits filed as inhibitors; 300,000 compounds, 1.8% hits; AID 540276; calls by dose curve; tested in HEK293 cells; further: potency means the concentration at half of the fitted maximal effect
HCMV inh: blocks human cytomegalovirus replication; HFF cells, HCMV-luciferase reporter, 72 h; hits give low values; activity change, negative = inhibition, % at 57.5 µM; 410,000 compounds, 4.5% hits; AID 1259415; in the data active means activity change below about -60%; inconclusive means no clear call, values can overlap the other calls; inactive means above about -39%
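Human foreskin fibroblasts infected with luciferase-reporter HCMV at MOI 1 PFU/cell, compounds at two doses. Luciferase measured 72 h post infection; normalized to buffer-only basal and Salinomycin (10uM) controls.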
HCV inhibitor: blocks hepatitis C virus | Potency, µM (series often up to 41.8 µM), for inactives: at the highest dose activity change, negative = inhibition, actives largely listed as inhibitors | AID 651820 | 340,000 compounds, 3.4% hits | Huh7.5.1 HCVcc-Cre infection, luciferase reporter, 44 h; further: potency means the concentration at half of the fitted maximal effect
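Cells seeded at 1,000/well and cultured 4 h, then compounds added followed by HCVcc-Cre virus (~0.5 moi). After 44 h further culture, luciferase substrate was added, plates held 15 min at room temperature, and luminescence read for 15 sec.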
LASV entry inh: Lassa virus entry inhibition; AID 540256; 300,000 compounds, 1.2% hits; Potency, µM (titrated, usually from 37.9 µM), for the others: at the top dose activity change, negative = inhibition, usual class: inhibitors; Lassa virus pseudotype entry inhibition, cell reporter; calls by dose curve; tested in HEK293 cells; further: potency means the concentration at half of the fitted maximal effect; nearly all actives have a fitted effect of over 50% in size
FMDV antiviral: antivirals against foot and mouth disease virus. FMDV antiviral cell-based qHTS. Potency, µM (series often up to 57.9 µM), inactives show top-dose activity change, negative = inhibition, most hits filed as inhibitors. 410,000 compounds, 1.2% hits; calls by dose curve; tested in HEK293T cells; further: read-out not given here; potency means the concentration at half of the fitted maximal effect; nearly all actives have a fitted effect of over 45% in size
Giardia FBPA inh: Giardia lamblia aldolase inhibition; A8B2U2; purified Giardia FBPA; Potency, µM (highest dose often 59.6 µM), for the others: at the highest dose activity, negative = inhibition, usual class: inhibitors; 290,000 compounds, 0.71% hits; further: potency means the concentration at half of the fitted maximal effect; nearly all actives have a fitted effect of over 55% in size
Target sequence (A8B2U2 whole entry, looked up): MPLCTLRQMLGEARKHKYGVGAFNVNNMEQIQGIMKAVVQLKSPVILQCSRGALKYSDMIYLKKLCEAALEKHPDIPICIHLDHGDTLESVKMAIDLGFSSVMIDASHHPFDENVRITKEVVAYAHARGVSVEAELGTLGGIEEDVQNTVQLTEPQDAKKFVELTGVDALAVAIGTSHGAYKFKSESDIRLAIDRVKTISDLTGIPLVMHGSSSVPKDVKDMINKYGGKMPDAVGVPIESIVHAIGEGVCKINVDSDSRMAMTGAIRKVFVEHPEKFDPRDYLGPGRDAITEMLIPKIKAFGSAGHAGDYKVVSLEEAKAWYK
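Giardia FBPA (40 nM reagent) was preincubated 10 min at RT with compound (up to 57.5 uM final), then substrate plus GAPDH/TPI/NAD/arsenate coupling system with diaphorase/resazurin was added; resorufin fluorescence (525/598 nm) was read after 20 min.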
Active calls of the source: *; u = inconclusive; x = not tested or not shown; + = active, no number; ! = a repeat was not active; [ ] = another dose, or the depositor's remark. Unless noted, the call rests on the fitted dose curve; in most records, active means well fitted curve in the direction sought with a large enough effect; inconclusive means small, poorly fitted or top-dose-only effect, or another doubt; inactive means no such curve, though single readings can be large; an effect the other way counts as inactive or inconclusive. On the % scale 0 is the no-effect control and ±100 the full control effect.

SMILES	Marburg entry inh	HCMV inh	HCV inhibitor	LASV entry inh	FMDV antiviral	Giardia FBPA inh
CCCc1sc(N/N=C/c2ccccn2)nc1-c1ccc(F)cc1	u	x	u	u	x	-17%
CC(=O)c1c(C)[nH]c(C(=O)OCc2c(F)cccc2Cl)c1C	u	-62*	10µM*	u	u	1%
CCn1nc(C(=O)Nc2ccc(Cl)c(S(=O)(=O)N3CCOCC3)c2)c2ccccc2c1=O	-17%[46.1 µM]	-10	11µM*	u	u	x
O=C(Nc1ccc(Oc2cccc3ccccc23)cc1)c1ccco1	u	-68*	u	u	0%	-10%
Cc1ccccc1-c1nc(-n2ccnc2)c2ccccc2n1	x	x	x	x	-21%	-1%
Oc1ccc(/C=N/Nc2ccc(C(F)(F)F)cn2)cc1	u	18	u	15%[46.1 µM]	36%	0%
O=C(NNC(=S)NC(=O)c1ccc(Br)cc1)c1ccc([N+](=O)[O-])cc1	x	62	-18%	x	0%	u
CN(CC(=O)Nc1ccc(Cl)c(C(F)(F)F)c1)C(=O)C1CCN(C(=O)c2ccc(Cl)cc2)CC1	x	-1	11µM*	x	-26%	x
COC(=O)c1ccc(COc2ccccc2/C=C(\C#N)C(=O)Nc2c(C)cc(C)cc2C)cc1	u	-93*	u	u	u	0%
COc1ccc(CCNC(=O)C2COc3ccccc3C2)cc1OC (stereo unspecified)	x	15	x	-7%[46.1 µM]	-9%	x
Cc1ccc[n+](CC(=O)c2ccc(Br)cc2)c1	x	48	9%	x	-23%	-1%
CC1CCC(NC(=O)c2ccc3c(c2)N(Cc2ccccc2F)C(=O)c2ccccc2S3=O)CC1 (stereo unspecified)	-28%[46.1 µM]	-14	x	-12%[46.1 µM]	8%	x
CCc1ccc(-n2c(=O)c3cccnc3n2CC(=O)N(CC)c2cccc(C)c2)cc1	x	u	x	-26%[46.1 µM]	-16%	x
CCOC(=O)N1CCN(S(=O)(=O)c2c(C)cc(C)cc2C)CC1	u	30	-8%	-1%	-14%	3%
O=C(CNC(=O)c1ccccc1Cl)N/N=C/c1ccc([N+](=O)[O-])s1	u	-93*	13µM*	u	-10%	6%
CCc1ccc(OCC(=O)N/N=C(\C)c2ccc(O)cc2O)cc1	u	-6	11µM*	u	-1%	19%
CCOC(=O)CNC(=O)CSc1nnc(NC(=O)c2ccc(C)cc2)s1	6.3µM*	-29	4%	u	-60%	-5%
O=C(O)c1ccccc1C(=O)Nc1ccc(-n2ccc(C(F)(F)F)n2)cc1	4%[46.1 µM]	0	-1%	13%[46.1 µM]	10%	2%
COc1ccc(S(=O)(=O)N2CCN(Cc3nc4ccc(C)cc4o3)CC2)cc1	x	6	x	u	-13%	x
CCOc1ccccc1N(CC(=O)N1CCOCC1)S(=O)(=O)c1ccc(SC)cc1	u	8	10%	5.6µM*	83%	8%
COc1ccc(SCC(Cc2ccccc2)N2CCN(CCc3ccccc3)CCC2=O)cc1 (stereo unspecified)	x	x	x	x	x	-4%
Cc1ccc(CSCC(=O)N2CCN(c3ccc(F)cc3)CC2)cc1	-9%	-66*!	2%	u	-9%	3%
NCCCNc1nc(N)c([N+](=O)[O-])c(NC2CCCCC2)n1	x	-97*	13µM*	x	u	12%
ON=C1c2ccccc2-c2ccc(F)cc21	3%	22	u	14%	6%	x
CCCCC1CCC(C(=O)N(C)CC(=O)Nc2cccc(F)c2)CC1 (stereo unspecified)	u	10	-24%	-8%	-24%	x
SMILES	Marburg entry inh	HCMV inh	HCV inhibitor	LASV entry inh	FMDV antiviral	Giardia FBPA inh
O=C(Nc1ccc(Cl)cc1C(=O)NCc1cccnc1)c1ccco1	-4%	15	u	-17%	-17%	5%
COc1cc(/C=N/N2C(=O)CSC2=S)cc(Br)c1O	-11%	-9	-8%	16µM*	-12%	-29%
CC1(C)CC(CC(=O)NNc2nc(-c3ccccc3)cs2)C(=O)O1 (stereo unspecified)	1.3µM*	-19	6%	12%	-6%	-4%
CCc1ccc(-c2cc(C)no2)cc1S(=O)(=O)N1CCN(c2ccc(OC)cc2)CC1	u	-67*	u	u	-23%	x
CCCn1c(C(=O)OC)cc2c1ccn2-c1ccc(F)cc1	0%	-11	32µM*	-5%	-8%	x
Cc1ccccc1-n1nc(C)c2cc(C(=O)N3CCN(S(=O)(=O)c4ccc(F)cc4)CC3)sc21	21µM*!	-22	u	u	u	-5%
CCN1C[C@@H]2[C@@H]3C(=O)N(Cc4ccccc4)C(=O)[C@@H]3[C@](Cc3ccccc3)(C1=O)N2C(=O)c1ccccc1	x	-7	20%	x	0%	x
CCN(c1ccccc1)S(=O)(=O)c1ccc(C(=O)Nc2nnc(-c3ccco3)o2)cc1	x	-77*	u	x	u	3%
Cc1ccccc1-c1nc(CN2CCC(C(=O)NCCCN3CCCC(C)C3)CC2)c(C)o1 (stereo unspecified)	u	-63*	5µM*	u	-13%	-5%
COCCNc1nnc(SCC(=O)Nc2sc3c(c2C(=O)c2ccccc2)CCCC3)s1	u	-86*	2.5µM*	u	u	u
CNC(=O)OCc1nc(SSC(C)(C)C)n(C)c1COC(=O)NC	u	-76*	u	u	35µM*	x
CC1CCCC(C)N1C(=O)Cn1c(SCC(=O)NCc2ccc3c(c2)OCO3)nc2ccccc21 (stereo unspecified)	-4%	-68*	4%	-2%	-13%	10%
CCc1cccc(NC(=O)c2cnc(SC)nc2-c2ccccc2)c1	x	-17	x	16%[46.1 µM]	-6%	x
C=CCNC(=O)[C@@]1(Sc2ccc(OC)cc2)CC(=O)N[C@@H]1c1ccc(OC)cc1	x	-24	x	x	x	x
Cc1nn(Cc2ccc(C(=O)Nc3ccc(C(=O)OC(C)C)cc3)o2)c(C)c1Cl	u	-1	u	u	x	-2%
O=[N+]([O-])c1ccc(NCCc2ccccc2)c(Br)c1	x	36	u	x	-4%	3%
NS(=O)(=O)c1ccc(CCNc2nc(CN3CCCCC3)nc3sc4c(c23)CCC4)cc1	21µM*	-11	u	-21%	-14%	1%
[O-][n+]1cccc2c(Br)cc(Br)c(O)c21	11%[46.1 µM]	-84*	-2%	12%[46.1 µM]	-19%	u
CCCC[C@@H](C=O)NC(=O)[C@H](CC(C)C)NC(=O)OCc1ccccc1	x	x	x	x	-5%	x
COCC1CCCN(Cc2ccc3c(c2)CN(C(=O)c2ccc(OC)nc2OC)CCO3)C1 (stereo unspecified)	x	x	x	x	2%	x
O=C(CC1CC1)N1CC(=O)N2[C@@H](CO)[C@@H](c3ccc(Br)cc3)[C@@H]2C1	x	-21	x	x	x	x
C1=C2C[N+]3(CCCC3)CC2Cc2ccc3ccccc3c21 (stereo unspecified)	u	-65*	u	0%	-16%	-6%
Cc1c(NC(=O)c2ccc(Br)o2)cccc1-c1nc2ccccc2o1	x	-22	x	-2%[46.1 µM]	-10%	x
CCCCCCCNC1=CC(=O)CC(c2ccccc2)C1 (stereo unspecified)	u	-88*	u	u	-20%	12%
c1ccc(-c2csc(Nc3ccc4c(c3)OCCO4)n2)cc1	u	54	-15%	10µM*	-19%	-6%
COc1ccccc1OCC(=O)Nc1sc2c(c1C(N)=O)CCC2	x	-3	u	x	-1%	x
